From PubChem
An excerpt weighted towards active compounds, which were near 19% of everything screened.
DT40 TDP1 CPT = qHTS for Inhibitors of human tyrosyl-DNA phosphodiesterase 1 (TDP1): qHTS in cells in presence of CPT. Potency, µM (titrated, usually from 46.2 µM), inactives show at the top dose activity change, negative = growth inhibition, usual class: inhibitors. 420,000 tested, 12% active. chicken DT40 Tdp1-/-;hTDP1 cells + 20 nM CPT, ATP luminescence, 48 h. AID 686979, 2013; note: potency is the fitted concentration of half-maximal effect; nearly all actives have a fitted effect of over 55% in size
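Chicken DT40 Tdp1-/- cells complemented with human TDP1, 400 cells/well, exposed to compounds plus 20 nM camptothecin for at least 48 h at 37 C; viability read as ATP content by CellTiter-Glo luminescence.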
IL-1B inflam inh = qHTS for Inhibitors of Inflammasome Signaling: IL-1-beta AlphaLISA Primary Screen | THP-1 LPS/ATP IL-1B secretion, AlphaLISA, 16 h; active compounds read low | activity change, % at 57.5 µM | 360,000 tested, 4.7% active | AID 743279, 2014; in the data active = activity change below about -50%; inconclusive = mostly about -30% to -49%
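THP-1 cells pretreated 1 hr with compounds (up to 57.5 uM final), then stimulated with LPS (250 ng/mL final) plus ATP (1.25 mM final); secreted IL-1B measured by AlphaLISA after 16 hr, decreased signal indicating inhibition.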
HT1080 IDH1KD tx = qHTS for induction of synthetic lethality in tumor cells producing 2HG: qHTS for the HT-1080-IDH1KD cell line; HT-1080 IDH1 knockdown viability, ATP luminescence, 48 h; Potency, µM (series often up to 46.1 µM), inactives show at the top dose activity, negative = toxicity, usual class: cytotoxic; 360,000 tested, 2% active; AID 686971, 2013;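 note: potency is the fitted concentration of half-maximal effect; 0% = DMSO wells and -100% = cell-free medium wells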
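IDH1KD HT-1080 cells, 750/well, RPMI + 5% FBS; compound pinned after 2 h settling; 48 h, 37 °C; CellTiter-Glo luminescence; % activity normalised to DMSO and no-cell wells; curves fitted, classed by r2 and efficacy.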
DT40 TDP1 no CPT = qHTS for Inhibitors of human tyrosyl-DNA phosphodiesterase 1 (TDP1): qHTS in cells in absence of CPT | DT40 Tdp1-/- hTDP1 cells, no CPT, ATP luminescence, 48 h | Potency, µM (series often up to 46.2 µM), for the others: at the highest dose activity change, negative = growth inhibition, hits mostly inhibitors | 420,000 tested, 15% active | AID 686978, 2013; note: potency is the fitted concentration of half-maximal effect; nearly all actives have a fitted effect of over 55% in size
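Growth of hTDP1-complemented DT40 Tdp1-knockout cells is measured by ATP luminescence after at least 48 hr compound exposure at 37 °C, with DMSO substituting for the 20 nM CPT used in the parallel screen.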
HT1080NT lethal = qHTS for induction of synthetic lethality in tumor cells producing 2HG: qHTS for the HT-1080-NT fibrosarcoma cell line. AID 686970, 2013. Potency, µM (doses to about 46.1 µM), inactives show top-dose activity, negative = less viability, most hits filed as cytotoxic. HT-1080-NT fibrosarcoma viability, CellTiter-Glo ATP luminescence, 48 h. 360,000 tested, 1.6% active;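 note: NT is the 2HG producing partner of a matched IDH1 knockdown line; potency is the fitted concentration of half-maximal effect; 0% = DMSO-treated cells and -100% = media-only wells without cells; nearly all actives have a fitted effect of over 55% in size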
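750 cells/well, RPMI + 5% FBS; 2 h settle, compound pin-transfer, 48 h at 37 degrees C. CellTiter-Glo 10 min RT, luminescence. Normalized to DMSO and media-only wells.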
An asterisk follows results filed as active; ? = inconclusive; . = no result given; [ ] = dose if it differs, or a comment. Unless noted, calls come from the whole dose curve; as a rule, active = well fitted curve in the direction sought with a large enough effect; inconclusive = small, poorly fitted or top-dose-only effect, or another doubt; inactive = no such curve, though single readings can be large; an effect the other way counts as inactive or inconclusive. Unless noted, % is set by controls: 0 for no effect and ±100 for the full control effect.

SMILES | DT40 TDP1 CPT | IL-1B inflam inh | HT1080 IDH1KD tx | DT40 TDP1 no CPT | HT1080NT lethal
COC(=O)c1[nH]c2cc(OC)c(OC)cc2c1/C=N/Nc1ccccc1 | ? | -13 | -2% | 18µM* | -17%
Cc1cc(C)c(S(=O)(=O)c2cccc(C(F)(F)F)c2)c(=O)[nH]1 | 13% | 13 | 11% | -8% | 9%
CCOC(=O)C1=C(C)OC(N)=C(C#N)C1c1cccc(C)c1 (configuration not stated) | 0% | 5 | 2% | -1% | 2%
CC(C)N1C(=O)CC(Nc2cccc3cccc(N)c23)C1=O (configuration not stated) | 23µM* | -1 | 3% | 21µM* | 1%
CCC(=NNS(=O)(=O)c1ccc(C)cc1)c1ccc(OC)c(C)c1 | -3% | -6 | 8% | ? | 2%
O=C(CSCc1ccccc1)Nc1ccc(F)cc1F | -7% | -1 | 15% | 10% | 10%
CCc1cnc(Nc2nc(C(N)Cc3ccc(Cl)cc3)cs2)nc1 (configuration not stated) | ? | ? | ? | ? | 21µM*
Cc1cccc(NC(=O)CSc2nc3ccc(NC(=O)c4ccccc4)cc3s2)c1 | 8.2µM* | . | . | 6.5µM* | .
CC(=O)N1CCCc2cc(S(=O)(=O)NCc3cccc(C)c3)ccc21 | ? | . | . | 21µM* | .
C=CCn1c(O)c(N=NC(=S)Nc2ccc(OC)cc2)c2ccccc21 | 3.7µM* | 9 | -20% | 4.6µM* | -10%
COc1ccccc1C1NC(=O)NC(C)=C1C(=O)OC1CCCC(C)C1 (configuration not stated) | ? | -9 | 14% | ? | 23%
Cc1ccccc1NS(=O)(=O)c1csc(C(N)=O)c1 | -4% | 13 | 4% | 15% | 7%
COc1ccccc1N1CCN(C(CNS(=O)(=O)c2ccccc2)c2cccnc2)CC1 (configuration not stated) | 23µM* | 14 | -5% | 18µM* | -2%
CSc1ccc(NC(=O)C2(C)CCN2C(=O)c2ccccc2CCc2ccccc2)cc1 (configuration not stated) | ? | -7 | -9% | ? | 1%
C=CCNCCCOc1ccc(C(C)(C)c2ccccc2)cc1 | ? | -89* | -7% | ? | -6%
CCN(CC(=O)NCc1ccc(Cl)cc1)C(=O)CN1C(=O)NC(CC)(c2ccccc2)C1=O (configuration not stated) | -23% | -8 | -11% | -22% | -1%
CCOC(=O)CN1CC(C)(C)N(CC(=O)OCC)CC1(C)C | -1% | 18 | 1% | 6% | 15%
Oc1c(N=NC(=S)Nc2ccccc2F)c2ccccc2n1Cc1ccccc1F | 16µM* | 0 | -13% | 7.3µM* | 4%
N#Cc1c(N)oc(-c2ccc3c(c2)OCO3)c1-c1ccc2c(c1)OCO2 | 0% | -61* | 4% | -7% | 2%
COc1ccc(NC(=O)Cn2c(SCc3ccc(C)cc3)nc3cccnc32)cc1OC | 2.3µM* | . | . | 1.6µM* | .
Cc1ccc(C)c(CN2C(=O)c3ccccc3S(=O)(=O)c3ccc(C(=O)N4CCN(C)CC4)cc32)c1 | 0% | 0 | 2% | -29% | -2%
CC(=O)Nc1nnc2n1CCS2 | -9% | . | . | -2% | .
Clc1ccccc1/C=C/c1ccnc2ccccc12 | ? | -10 | 0% | ? | -3%
O=c1[nH]nc(N/N=C/c2ccccc2OC(F)F)c(=O)[nH]1 | -4% | -12 | 1% | 10% | 1%
CCO[C@@H]1OC(C(=O)N2CCOCC2)=C[C@H](c2ccc(C(F)(F)F)cc2)[C@H]1CCCO | 15µM* | 25 | 2% | ? | 6%
SMILES | DT40 TDP1 CPT | IL-1B inflam inh | HT1080 IDH1KD tx | DT40 TDP1 no CPT | HT1080NT lethal
O=C(Nc1nc2ccccc2s1)C1=NN(c2ccccc2)C(=O)CC1 | ? | 67 | -3% | -21% | -13%
Cc1ccc([N+](=O)[O-])cc1-c1ccc(/C=N/NC(=O)c2cc3c(ccc4ccccc43)o2)o1 | ? | 2 | 9% | 8.2µM* | 17%
CCN=C1S/C(=C\c2ccc(N3CCOCC3)cc2C)C(=O)N1CC | 2.9µM* | 10 | -3% | 2.3µM* | 0%
COc1ccc(Cl)cc1NC(=O)C(C)n1c(=O)cc(C(F)(F)F)c2c(C)nn(C)c21 (configuration not stated) | -19% | . | . | -25% | .
COc1ccc(Nc2nc(-c3cccs3)nc3ccccc23)cc1 | ? | -3 | ? | 23µM* | ?
Cn1c(=O)c2c(nc(CN3CCOCC3)n2CC(=O)c2ccccc2)n(C)c1=O | -22% | 23 | 16% | ? | 19%
CC(C)C[C@H](NC(=O)c1[nH]cnc1C(=O)N[C@@H](C)c1ccccc1)C(=O)OCc1ccccc1 | 29µM* | 24 | ? | 26µM* | ?
Cc1cnc(C)c(Nc2nc(C(N)Cc3ccccc3)cs2)n1 (configuration not stated) | ? | -18 | ? | ? | ?
Cc1ccccc1S(=O)Cc1ccc(C(=O)N2CCN(c3cccc(C)c3C)CC2)o1 (configuration not stated) | 0.65µM* | . | . | 0.82µM* | .
Cc1ccc(S(=O)(=O)Oc2ccccc2)cc1 | 6% | -3 | 3% | -2% | 2%
Cc1ccc(C)c(CS(=O)(=O)c2cn(CC(=O)N3CCCCC3)c3ccccc23)c1 | -1% | 7 | 0% | -22% | 9%
COc1cccc(/C=N/n2c(N)c(S(=O)(=O)c3cccs3)c3nc4ccccc4nc32)c1 | -24% | 5 | 21% | ? | 28%
CCCCN(C)CCC(=O)Nc1ccc(OC)cc1OC | -17% | 2 | 4% | -5% | 3%
NC(=O)c1c(NC(=O)CN2CCN(S(=O)(=O)c3ccccc3)CC2)sc2c1CCC2 | 13µM* | -51* | -11% | 18µM* | ?
Cc1ccc(-c2noc(CSc3ccccc3)n2)cc1 | 2% | 11 | 17% | -11% | 29%
Cc1ccc(S(=O)(=O)Cc2ccc(C(=O)O)o2)cc1 | 5% | 0 | -11% | -17% | 1%
COc1ccccc1NC(=O)Nc1ccc(NC(=O)c2ccccc2O)cc1 | -27% | ? | -15% | 29µM* | -10%
C=C1NN(CC2CC2)C(=O)N1c1ccc(OCc2ccccc2)cc1 | ? | . | . | 13µM* | .
CCOc1cc(S(=O)(=O)NC2CCCCCC2)ccc1F | 21µM* | 37 | -22% | ? | -15%
